Screening results from PubChem BioAssay.
Luc counter: Counterscreen for Luciferase (Kinase-Glo TM) Inhibition; Luciferin 4-monooxygenase (Photuris pensylvanica), Q27757; Kinase-Glo luciferase, ATP luminescence, 8 min; Potency, µM (titrated, usually from 38.3 µM), usual class: inhibitors; 0.28% of 200,000 active; AID 1379, 2008; also: nearly all actives have a fitted effect of over 60% in size
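Light output from Kinase-Glo luciferase with luciferin and 10 uM ATP in 50 mM imidazole pH 7.2, KCl, MgCl2, Tween 20, BSA; compound pin-delivered, 8-min ambient incubation, then luminescence read.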
LMNA splice mod: qHTS Assay for Modulators of Lamin A Splicing | Potency, µM (doses to about 46.1 µM), actives largely listed as inhibitors | 0.01% of 200,000 active | HeLa LMNA splicing GFP/RFP minigene ratio, 48 h; active = well fitted inhibition curve with a large enough effect in the signal ratio, with a control signal flat, not every such curve was filed as active; inconclusive = small, poorly fitted or top-dose-only effect, or effect the other way, or a change in a side signal; the % refers to the signal ratio
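S3 HeLa stable clones carrying a lamin A-EGFP splicing minigene plus DsRed2 were seeded at 600 cells/well in Opti-MEM with 2% FBS, pin-dosed and incubated 48 h at 37°C. Acumen cytometry (488 nm) gave the GFP/RFP total-intensity ratio.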
HTT aggregate: qHTS Multiplex Assay to Identify Dual Action Probes in a Cell Model of Huntington: Aggregate Formation (GFP). 1.1% of 220,000 active. Potency, µM (highest dose often 46.1 µM), most hits filed as inhibitors. PC12 HttQ103-GFP aggregates, Acumen cytometry, 40 h. AID 1688, 2009; also: nearly all actives have a fitted effect of over 60% in size
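Compounds (qHTS titration) were added to PC12 cells expressing an ecdysone-driven HTT exon 1 Q103–GFP fusion after induction with 100 nM tebufenozide. Aggregate formation was measured as GFP objects in cell lysates.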
HTT ATP protect: qHTS Multiplex Assay to Identify Dual Action Probes in a Cell Model of Huntington: Cytoprotection (ATP). PC12 HTT-Q103 induced, cytoprotection, ATP luminescence, 40 h. Potency, µM (highest dose often 56.4 µM), usual class: activators. 0.14% of 230,000 active. AID 1471, 2008; also: nearly all actives have a fitted effect of over 45% in size
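Readout: ATPlite luminescence (ATP level). Model: stable PC12, inducible Htt exon1 Q103-GFP. Inducer: tebufenozide, 100 nM final. Compounds: dose series. No G418 in medium.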
ALDH1A1 block: qHTS Assay for Inhibitors of Aldehyde Dehydrogenase 1 (ALDH1A1); AID 1030, 2008; Purified ALDH1A1, NADH fluorescence, propionaldehyde substrate; 7.3% of 220,000 active; Aldehyde dehydrogenase 1A1 (Homo sapiens), P00352; Potency, µM (series often up to 75.3 µM), most hits filed as inhibitors; active = well fitted inhibition curve with a large enough effect, not every such curve was filed as active; inconclusive = small, poorly fitted or top-dose-only effect, or another doubt; inactive = no such curve, though single readings can be large or run the other way
HPGD inh: qHTS Assay for Inhibitors of HPGD (15-Hydroxyprostaglandin Dehydrogenase). AID 894, 2007. purified HPGD, NADH fluorescence kinetic, PGE2 substrate. 4.3% of 150,000 active. Potency, µM, actives largely listed as inhibitors. 15-hydroxyprostaglandin dehydrogenase [NAD(+)] (Homo sapiens), P15428; active = well fitted inhibition curve with a large enough effect, not every such curve was filed as active; inconclusive = small, poorly fitted or top-dose-only effect, or another doubt; inactive = no such curve, though single readings can be large or run the other way
Target sequence (P15428 whole entry, looked up): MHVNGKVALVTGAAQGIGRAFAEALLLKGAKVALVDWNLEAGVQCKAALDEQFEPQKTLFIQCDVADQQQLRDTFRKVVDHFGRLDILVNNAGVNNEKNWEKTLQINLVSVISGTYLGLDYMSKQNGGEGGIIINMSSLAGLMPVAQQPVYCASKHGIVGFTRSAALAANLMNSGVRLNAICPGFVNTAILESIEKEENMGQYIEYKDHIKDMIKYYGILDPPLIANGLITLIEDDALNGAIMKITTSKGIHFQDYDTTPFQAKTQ
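NADH formation kinetics: reaction with 30 uM PGE2 and 1 mM NAD+ (final), 20 nM enzyme, Tris-HCl pH 8 with Tween 20, after 15 min compound preincubation at room temperature. Fluorescence change, last versus first of five reads.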
A number is an active result; – = inactive; ? = inconclusive; · = no result given; ! = not active in a repeat; [ ] = dose if it differs, or a comment. Hits are enriched below; roughly 9% of the tested compounds scored in any of these assays. Unless noted, calls follow the shape of the dose curve; as a rule, active = well fitted curve in the direction sought with a large enough effect; inconclusive = small, poorly fitted or top-dose-only effect, or another doubt; inactive = no such curve, though single readings can be large; an effect the other way counts as inactive or inconclusive.

SMILES | Luc counter | LMNA splice mod | HTT aggregate | HTT ATP protect | ALDH1A1 block | HPGD inh
Cc1oc(C(C)(C)C)cc1C(=O)N1CCN(C(c2ccccc2)c2ccccc2)CC1 | · | – | –[9.22 µM] | –[10 µM] | 8.9µM | ·
O=C(COc1ccc(S(=O)(=O)N2CCCC2)cc1Cl)N1CCN(c2ccccc2)CC1 | – | ? | – | –[0.074 µM] | 18µM | –
Cc1nc(SCC(=O)N2CCN(c3ccccc3)CC2)c2oc3ccccc3c2n1 | – | ? | – | –[0.074 µM] | 39.8µM | ?
Cc1ccc(S(=O)(=O)NCCCCCC(=O)Nc2ccccc2)cc1 | – | ? | – | · | 11.2µM | –
CC(C(=O)Nc1ccccc1-c1ccccc1)N1CCCCC1 (centres undefined) | – | – | –[9.22 µM] | – | 20µM | –
CCOC(=O)c1sc(NC(=O)c2ccco2)nc1-c1ccccc1 | – | – | – | –[10 µM] | – | –
COc1cccc(OC)c1C(=O)Nc1cc(Cl)ccc1N1CCOCC1 | – | – | – | –[10 µM] | – | –
O=C(COc1ccc2ccccc2c1)NC1CC1 | – | – | ? | – | – | 31.6µM
CC(=O)Nc1c(F)cc(Br)cc1F | · | · | –[9.22 µM] | –[10 µM] | – | ·
Nc1ncnc2c1c(I)cn2C1OC(CO)C(O)C1O (centres undefined) | – | ? | · | – | 8.9µM! | –
COc1cc2c(c3oc(-c4ccccc4)cc(=O)c13)C=CC(C)(C)O2 | · | · | –[9.22 µM] | –[10 µM] | 10µM | ·
O=C(NNC(=S)Nc1ccc(Cl)c(Cl)c1)c1ccccn1 | – | · | · | · | 3.2µM | ·
O=C(/C=C/c1c(F)cccc1Cl)c1ccc(O)cc1 | · | · | –[9.22 µM] | –[10 µM] | · | ·
O=C1C2C3CCCC3=C3CCCC3C2C(=O)N1c1ccccc1 (centres undefined) | – | – | – | – | 25µM | –
COc1ccc(-n2ncc3c(=O)n(Cc4c(F)cccc4Cl)cnc32)cc1 | – | · | –[9.22 µM] | –[10 µM] | 28µM | ·
CC1CN(C(=O)/C=C/c2ccc3c(c2)OCO3)CC(C)O1 (centres undefined) | – | – | – | –[10 µM] | ? | ?
COc1cc(NC(=O)Cn2cnc(S(=O)(=O)N3CCCC3)c2)cc(OC)c1OC | · | – | · | · | · | ·
Cc1ccc(C(=O)N/C(=C\c2cn(C)c3ccccc23)C(=O)OCCN(C)C)cc1 | · | · | –[9.22 µM] | –[10 µM] | – | ·
CCOC(=O)c1sc(Nc2ccc(C)cc2C)nc1C | – | ? | – | – | – | –
COC(=O)c1ccc(OCC(=O)c2ccccc2)cc1 | – | – | – | – | – | –
Nc1ccc2cc3ccccc3cc2c1 | · | · | · | – | 2µM | –
N#CC1=C(N)N(c2ccc(Cl)c(Cl)c2)C(=O)C1 | – | – | – | –[10 µM] | 28µM | ·
CCOC(=O)c1c(NC(=O)c2noc3c2CCCC3)sc(C)c1C | – | – | – | – | 22.4µM | ?
COc1ccc(OC(C)C(=O)Nc2cccc([N+](=O)[O-])c2)cc1 (centres undefined) | – | ? | – | –[10 µM] | – | –
CNc1nc(-c2ccccc2)[n+](-c2ccc(C)cc2)s1 | · | ? | – | –[10 µM] | 2.5µM | ·
SMILES | Luc counter | LMNA splice mod | HTT aggregate | HTT ATP protect | ALDH1A1 block | HPGD inh
CCN(C(=O)COC(=O)CNC(=O)c1ccc2ccccc2c1)C1CCS(=O)(=O)C1 (centres undefined) | – | – | – | –[10 µM] | – | ·
CCCCOC(=O)CSc1nc(N)c(C#N)c(-c2ccc(OC)cc2)c1C#N | – | – | – | – | ? | –
S=c1nc[nH]c2c1[nH]c1ccccc12 | – | – | – | –[10 µM] | 14µM | 25µM
Cc1ccccc1-c1ccc2ncnc(N3CCOCC3)c2c1 | · | ? | · | – | 22µM | ·
c1ccc(CCc2nn3c(-c4ccncc4)nnc3s2)cc1 | – | – | 1.1µM | –[10 µM] | 10µM | 5µM
CCOc1ccc2nc(NS(=O)(=O)c3ccc4c(c3)n(C)c(=O)n4C)sc2c1 | – | – | – | – | ? | 25µM
